Records with an inconclusive call do not appear. Activity calls are given as the source filed them. Unless noted, the call rests on the fitted dose curve; in most records, active means well fitted curve in the direction sought with a large enough effect in the repeat runs; inconclusive means weak or mixed curves; inactive means no such curve, though single readings can be large; an effect the other way counts as inactive or inconclusive.
Assays:
[1] = qHTS assay to identify small molecule agonists of the hypoxia (HIF-1) signaling pathway - cell viability counter screen (AID 1224844; calls by dose curve; further: nearly all actives have a fitted effect of over 50% in size)
Procedure, shortened: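 Cells (HRE-bla ME-180, 2,000 per well) sat 5 hrs at 37C, got compound for 17 hrs, were read for CCF4-AM FRET, and were finally lysed with CellTiter-Glo for a 30 min room-temperature luminescence read.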

[2] = qHTS assay to identify small molecule agonists of H2AX (AID 1224845; active means well fitted activation curve with a large enough effect in the signal ratio in the repeat runs, not every such curve was filed as active; the % refers to the signal ratio)
Procedure, shortened: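 Wild-type CHO-K1 cells, plated overnight, exposed 3hr at 37C to 15 concentrations (0.76% DMSO final). Lysed, then HTRF anti-pH2AX (S139) cryptate and anti-H2AX-d2 antibodies, 24 hr room temperature; 665/620 nm emission read.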

[3] = qHTS assay to identify small molecule agonists of the hypoxia (HIF-1) signaling pathway (AID 1224846; active means well fitted activation curve with a large enough effect in the signal ratio in the repeat runs, not every such curve was filed as active; the % refers to the signal ratio)
Procedure, shortened: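 A low-serum medium (0.5% dialyzed FBS) holding 2,000 HRE-bla ME-180 cells per well is preincubated for 5 hrs, dosed with compounds by pintool, and kept a further 17 hrs at 37C, 5% CO2 before CCF4-AM FRET detection of beta-lactamase.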

[4] = qHTS RealTime-Glo MT Cell Viability Assay in HepG2 cells - 24 hour (AID 1224867); further: nearly all actives have a fitted effect of over 50% in size
Procedure, shortened: (§1)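 Compound treatment began 5 h after plating HepG2 cells (600/well) with NanoLuc luciferase and prosubstrate. Plates stayed at 37 C for 40 h; luminescence was captured at six time points, 0 h through 40 h.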

[5] = qHTS RealTime-Glo MT Cell Viability Assay in HEK293 cells - 32 hour (AID 1224868); further: nearly all actives have a fitted effect of over 50% in size; further: potency means the concentration at half of the fitted maximal effect; on activity change, negative = cytotoxic: top concentration of the series differs between compounds
Procedure, shortened: (§2)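 Quantitative high-throughput screen of the Tox21 10K library in HEK293: cells and RealTime-Glo reagents plated together, compound added at 5 h, luminescence monitored through 40 h at 37 C.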

[6] = A CellTox Green Cytotoxicity Assay to monitor cytotoxicity in HEK293 cells - 0 hour (AID 1224869); further: nearly all actives have a fitted effect of over 50% in size
Procedure, shortened: (§3)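 Fluorescence intensity, read at 0, 8, 16, 24, 32 and 40 h of compound treatment, reflected dye binding to DNA of dead HEK293 cells; compounds (23 nL, DMSO) were added 5 h after plating cells with reagent.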

[7] = qHTS RealTime-Glo MT Cell Viability Assay in HepG2 cells - 40 hour (AID 1224870); further: nearly all actives have a fitted effect of over 50% in size
Procedure, shortened: (§4)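 HepG2 cells (600/well) mixed with RealTime-Glo MT reagent, settled 5 h at 37 C/5% CO2 before compound addition. Nonlytic NanoLuc luminescence from viable-cell prosubstrate reduction read repeatedly during 40 h treatment at 37 C.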

[8] = A CellTox Green Cytotoxicity Assay to monitor cytotoxicity in HEK293 cells - 40 hour (AID 1224871); further: nearly all actives have a fitted effect of over 45% in size
Procedure, shortened: as §3

[9] = qHTS RealTime-Glo MT Cell Viability Assay in HEK293 cells - 16 hour (AID 1224872); further: nearly all actives have a fitted effect of over 50% in size; further: potency means the concentration at half of the fitted maximal effect; on activity change, negative = cytotoxicity: top concentration of the series differs between compounds
Procedure, shortened: as §2

[10] = qHTS RealTime-Glo MT Cell Viability Assay in HepG2 cells - 8 hour (AID 1224873); further: nearly all actives have a fitted effect of over 55% in size; further: potency means the concentration at half of the fitted maximal effect
Procedure, shortened: as §4

[11] = qHTS RealTime-Glo MT Cell Viability Assay in HEK293 cells - 40 hour (AID 1224874); details: RealTime-Glo luminescence; max response: stronger effect = lower value; further: nearly all actives have a fitted effect of over 50% in size; further: potency means the concentration at half of the fitted maximal effect
Procedure, shortened: (§5)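 Viable HEK293 cells reduce a cell-permeant prosubstrate; the product diffuses out and is consumed by NanoLuc in the medium to give light. Compounds went in after a 5 h incubation and plates were read over the treatment course.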

[12] = A CellTox Green Cytotoxicity Assay to monitor cytotoxicity in HEK293 cells - 24 hour (AID 1224875); further: nearly all actives have a fitted effect of over 45% in size
Procedure, shortened: as §3

[13] = A CellTox Green Cytotoxicity Assay to monitor cytotoxicity in HepG2 cells - 16 hour (AID 1224876); further: nearly all actives have a fitted effect of over 45% in size
Procedure, shortened: (§6)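 Using 1536-well format, dye-containing HepG2 suspension was seeded, allowed 5 h at 37 C/5% CO2, dosed by pintool with compounds, positive and negative controls, and imaged for fluorescence across 40 h.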

[14] = qHTS RealTime-Glo MT Cell Viability Assay in HepG2 cells - 32 hour (AID 1224877); further: nearly all actives have a fitted effect of over 55% in size
Procedure, shortened: as §1

[15] = A CellTox Green Cytotoxicity Assay to monitor cytotoxicity in HepG2 cells - 24 hour (AID 1224878); further: nearly all actives have a fitted effect of over 45% in size
Procedure, shortened: as §6

[16] = A CellTox Green Cytotoxicity Assay to monitor cytotoxicity in HepG2 cells - 40 hour (AID 1224879); further: nearly all actives have a fitted effect of over 40% in size
Procedure, shortened: as §6

[17] = qHTS assay to identify small molecule agonists of H2AX - cell viability counter screen (AID 1224847; calls by dose curve; further: top concentration of the series differs between compounds; nearly all actives have a fitted effect of over 30% in size)
Procedure, shortened: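 For this counter screen, overnight-attached CHO-K1 cells received test compounds (15 concentrations, 0.76% DMSO final); 3 hr later at 37C, CellTiter-Glo reagent was added and luminescence recorded after 30 min at room temperature.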

[18] = qHTS RealTime-Glo MT Cell Viability Assay in HEK293 cells - 0 hour (AID 1224880)
Procedure, shortened: as §5

[19] = qHTS assay to identify small molecule antagonists of the estrogen related receptor (ERR) signaling pathway from Tox21 library (AID 1224848); further: nearly all actives have a fitted effect of over 50% in size
Procedure, shortened: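 ERR reporter cell line (from NTP) seeded 2,000 cells/well, rested 6 h at 37 C/5% CO2, then pin-dosed with compounds in DMSO. After 18 h at 37 C, ONE-Glo added; luminescence read after 30 min at room temperature.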

[20] = qHTS assay to identify small molecule agonists of the estrogen related receptor (ERR) signaling pathway from Tox21 library (AID 1224849; calls by dose curve; further: nearly all actives have a fitted effect of over 15% in size); details: ERR reporter cell line, ONE-Glo luciferase, 18 h; at 92.4 µM (top of the series) unless noted
Procedure, shortened: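 Screening used an NTP-provided ERR luciferase cell line. Compounds in DMSO were added 6 h after seeding and left 18 h at 37 C before a 30 min ONE-Glo step and luminescence reading.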
On the % scale 0 is the no-effect control and ±100 the full control effect.

C=CCBr
inactive: Potency [1] | Potency [2] | Potency [3] | Potency [4] | Potency [5] | Potency [6] | Potency [7] | Potency [8] | Potency [9] | Potency [10] | max response [11] 0.528% | Potency [12] | Potency [13] | Potency [14] | Potency [15] | Potency [16]

O=C(NC(=O)c1ccccc1Cl)Nc1ccc(OC(F)(F)F)cc1
inactive: Potency [1] | Potency [2] | Potency [3] | Potency [17] | Potency [4] | Potency [6] | Potency [7] | Potency [8] | Potency [10] | Potency [12] | Potency [13] | Potency [14] | Potency [15] | Potency [16] | Potency [18]

Clc1c(Cl)c(Cl)c(Cl)c(Cl)c1Cl
inactive: activity change, negative = cytotoxicity [1] 4.74% [at 6.97 µM] | activation (H2AX phosphorylation) [2] -0.165% [at 14 µM] | activation [3] -0.723% [at 7.01 µM] | activity change, negative = cytotoxicity [4] -0.564% [at 6.97 µM] | activity change, negative = cytotoxic [5] 0.699% [at 6.97 µM] | cytotoxicity [6] -0.372% [at 6.97 µM] | activity change, negative = cytotoxic [7] 0.985% [at 6.97 µM] | cytotoxicity increase [8] -20.6% [at 6.97 µM] | activity change, negative = cytotoxicity [9] 3.93% [at 6.97 µM] | viability change, negative = cytotoxic [10] 1.69% [at 6.97 µM] | max response [11] 8.77% | activity change [12] -16.1% [at 6.97 µM, stronger effect = higher value] | cytotoxicity increase [13] 0.26% [at 6.97 µM] | activity change, negative = cytotoxic [14] 0.7% [at 6.97 µM] | cytotoxicity increase [16] -0.205% [at 6.97 µM] | activity change, negative = cytotoxicity [18] 2.6% [at 6.97 µM]

CCO/N=C(\CC)C1=C(O)CC(c2c(C)cc(C)cc2C)CC1=O (stereo not drawn)
inactive: Potency [1] | Potency [2] | Potency [3] | Potency [17] | Potency [4] | Potency [6] | Potency [7] | Potency [8] | Potency [10] | Potency [12] | Potency [14]

O=C(NC(=O)c1c(F)cccc1F)Nc1ccc(Oc2ccc(C(F)(F)F)cc2Cl)cc1F
active: Potency [5] 43.6 µM | Potency [9] 24.5 µM | Potency [11] 43.6 µM
inactive: Potency [1] | Potency [2] | Potency [3] | Potency [4] | Potency [6] | Potency [7] | Potency [8] | Potency [10] | Potency [12] | Potency [13] | Potency [14] | Potency [15] | Potency [16] | Potency [18]

Clc1ccc(C2(Cn3cncn3)OCCO2)c(Cl)c1
inactive: Potency [1] | Potency [2] | Potency [3] | Potency [19] | activity change, positive = activation [20] -6.38% | Potency [4] | Potency [5] | Potency [6] | Potency [7] | Potency [8] | Potency [9] | Potency [10] | Potency [12] | Potency [13] | Potency [14] | Potency [15] | Potency [16] | Potency [18]

O=C(Cl)c1ccccc1F
inactive: Potency [1] | Potency [2] | Potency [3] | Potency [4] | Potency [5] | Potency [6] | Potency [7] | Potency [8] | Potency [9] | Potency [10] | max response [11] -0.0017% | Potency [12] | Potency [13] | Potency [14] | Potency [16] | Potency [18]

S=C=Nc1ccccc1
inactive: Potency [1] | Potency [2] | Potency [3] | Potency [4] | Potency [5] | Potency [6] | Potency [7] | Potency [8] | Potency [9] | Potency [10] | max response [11] -7.14% | Potency [12] | Potency [13] | Potency [14] | Potency [15] | Potency [16] | Potency [18]

CC1CCCC1
inactive: Potency [1] | Potency [2] | Potency [3] | Potency [4] | Potency [5] | Potency [6] | Potency [7] | Potency [8] | Potency [9] | Potency [10] | max response [11] -28.5% | Potency [12] | Potency [14] | Potency [15] | Potency [16] | Potency [18]

O=S(=O)(O)F
inactive: Potency [1] | Potency [2] | Potency [3] | Potency [4] | Potency [5] | Potency [6] | Potency [7] | Potency [8] | Potency [9] | Potency [10] | Potency [12] | Potency [13] | Potency [14] | Potency [15] | Potency [16] | Potency [18]

CCCC[N+]1(C)CCCC1 (tested in a mixture with another compound)
inactive: Potency [1] | Potency [2] | Potency [3] | Potency [4] | Potency [5] | Potency [6] | Potency [7] | Potency [8] | Potency [9] | Potency [10] | max response [11] 8.56% | Potency [12] | Potency [13] | Potency [14] | Potency [15] | Potency [16] | Potency [18]

COc1ccc(Cc2nccc3cc(OC)c(OC)cc23)cc1OC
active: Potency [5] 5.35 µM | Potency [9] 4.77 µM | Potency [10] 10.7 µM | Potency [11] 5.35 µM
inactive: Potency [1] | Potency [2] | Potency [3] | Potency [17] | Potency [6] | Potency [7] | Potency [8] | Potency [12] | Potency [13] | Potency [15]

[Cl-].[Cl-].[Sn+2]
inactive: Potency [1] | Potency [2] | Potency [3] | Potency [17] | Potency [4] | Potency [6] | Potency [7] | Potency [8] | Potency [9] | Potency [10] | Potency [12] | Potency [14] | Potency [15] | Potency [16]

COP(=S)(NC(C)C)Oc1ccc(C)cc1[N+](=O)[O-] (stereo not drawn)
inactive: Potency [1] | Potency [2] | Potency [3] | Potency [4] | Potency [5] | Potency [6] | Potency [7] | Potency [8] | Potency [9] | Potency [10] | max response [11] -12.5% | Potency [12] | Potency [13] | Potency [14] | Potency [15] | Potency [16] | Potency [18]

O=c1[nH]c(Cl)c(Cl)cc1Cl
inactive: Potency [1] | Potency [2] | Potency [3] | activity change, positive = activation [20] -28.7% | Potency [4] | Potency [5] | Potency [6] | Potency [7] | Potency [8] | Potency [9] | Potency [10] | max response [11] 0.811% | Potency [12] | Potency [13] | Potency [14] | Potency [15] | Potency [16] | Potency [18]

— PubChem BioAssay (Tox21)
